# Several values for one entry are separate records, joined by “and”; a condition that tells them apart may be missing. Equal values may be shown once. Results filed as inconclusive are left out. Entries that show only a call come without a potency. A structure can be active in one record and inactive in another. Activity calls are given as the source filed them. Unless noted, calls follow the shape of the dose curve; as a rule, active = well fitted curve in the direction sought with a large enough effect in the repeat runs; inconclusive = weak or mixed curves; inactive = no such curve, though single readings can be large; an effect the other way counts as inactive or inconclusive.
# Key:
# [1] = target: Retinoic acid receptor RXR-alpha (Homo sapiens) (UniProt P19793); assay: qHTS assay to identify small molecule agonists of the RXR signaling pathway (AID 1159527; calls by dose curve; also: nearly all actives have a fitted effect of over 35% in size; also: potency is read from the fitted curve at half-maximal effect)
# Method in brief: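 Cells plated at 2,000/well, rested 5 hr at 37 C, pin-dosed with DMSO compound solutions, incubated 16 hr, then loaded with B/G FRET substrate for 2 hr at RT before dual-emission fluorescence reading.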
# [2] = qHTS assay to identify small molecule agonists of the RXR signaling pathway - cell viability counter screen (AID 1159529);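 also: HEK 293T cells carrying an RXR-alpha UAS beta-lactamase reporter; series mostly up to about 77 µM; nearly all actives have a fitted effect of over 50% in size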
# Method in brief: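 Steps: seed RXR-alpha-UAS-bla HEK 293T cells in assay medium containing 2% charcoal-stripped FBS; incubate 5 hr; add compounds in DMSO; incubate 16 hr at 37 C; after the bla read, add CellTiter-Glo and read luminescence at 30 min.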
# [3] = qHTS assay to identify small molecule antagonists of the retinoid acid receptor (RAR) signaling pathway - cell viability counter screen (AID 1159551); also: nearly all actives have a fitted effect of over 35% in size
# Method in brief: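 Cells (C3RL4) are plated, incubated overnight, dosed with compound in DMSO, then given retinol at 1 uM final. After 6 h at 37 C, CellTiter-Glo is added and luminescence read following 30 min at room temperature.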
# [4] = qHTS assay to identify small molecule antagonists of the retinoic acid receptor (RAR) signaling pathway (AID 1159552; also: nearly all actives have a fitted effect of over 50% in size)
# Method in brief: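 Retinol at 1 uM final stimulated RARE-luciferase expression in C3RL4 cells exposed to test compounds for 6 hr at 37 C. Reduced luminescence, read 30 min after detection reagent, indicated pathway antagonism.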
# [5] = qHTS assay to identify small molecule agonists of the retinoic acid receptor (RAR) signaling pathway (AID 1159553); also: potency is read from the fitted curve at half-maximal effect
# Method in brief: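 Seed C3RL4 reporter cells at 1,000 per well and incubate overnight at 37 C. Add compounds in DMSO, incubate 6 hr. Add luciferase reagent, wait 30 min at room temperature, read luminescence.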
# [6] = qHTS assay to identify small molecule antagonists of the estrogen related receptor (ERR) signaling pathway from Tox21 library - cell viability counter screen (AID 1224834); also: nearly all actives have a fitted effect of over 30% in size
# Method in brief: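 ERR cells, 2,000/well; 6 h settle at 37 C/5% CO2; pin-tool compound transfer in DMSO; 17.5 h at 37 C; CellTiter-Fluor, 30 min; fluorescence intensity.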
# [7] = target: Luciferin 4-monooxygenase (Photinus pyralis) (UniProt P08659); assay: qHTS assay to identify small molecule inhibitors of firefly luciferase (AID 1224835); also: nearly all actives have a fitted effect of over 25% in size; also: potency is read from the fitted curve at half-maximal effect
# Method in brief: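 Biochemical qHTS: compounds run as interplate titrations against purified firefly enzyme, with D-luciferin and ATP each at its KM concentration. Light output recorded by CCD imaging.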
# [8] = qHTS assay to identify small molecule agonists of the constitutive androstane receptor (CAR) signaling pathway - cell viability counter screen (AID 1224836); also: series mostly up to about 92 µM; nearly all actives have a fitted effect of over 45% in size
# Method in brief: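 Cells were seeded and incubated 4 hrs. Compounds were added across 15 concentrations together with PK11195 at 0.75 uM final. Plates were incubated 23 hrs at 37 C. CellTiter-Fluor was added and fluorescence measured.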
# [9] = qHTS assay to identify small molecule antagonists of the constitutive androstane receptor (CAR) signaling pathway - cell viability counter screen (AID 1224837); also: series mostly up to about 92 µM; nearly all actives have a fitted effect of over 45% in size
# Method in brief: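 Viability was measured with CellTiter-Fluor in a HepG2 line carrying stably transfected hCAR and a CYP2B6-2.2kb construct. Cells were exposed for 23 hr at 37 C to 15 compound concentrations with 50 nM CITCO as agonist.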
# [10] = target: Nuclear receptor subfamily 1 group I member 3 (Homo sapiens) (UniProt Q14994); assay: qHTS assay to identify small molecule antagonists of the constitutive androstane receptor (CAR) signaling pathway (AID 1224838);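 also: HepG2 cells stably expressing hCAR with CYP2B6 luciferase reporter stimulated by CITCO; nearly all actives have a fitted effect of over 40% in size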
# Method in brief: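 Antagonist mode used CITCO at a final 50 nM to activate CAR in human hepatoma HepG2 cells carrying stable hCAR and a 2.2 kb CYP2B6 promoter-luciferase construct. Compounds were tested at 15 concentrations over 24 h, with luminescence as the end point.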
# [11] = target: Nuclear receptor subfamily 1 group I member 3 (Homo sapiens) (UniProt Q14994); assay: qHTS assay to identify small molecule agonists of the constitutive androstane receptor (CAR) signaling pathway (AID 1224839); also: nearly all actives have a fitted effect of over 15% in size; also: potency is read from the fitted curve at half-maximal effect
# Method in brief: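 Cells were plated and incubated 4 hrs, then dosed with compounds at 15 concentrations. PK11195 was added to 0.75 uM final. After 24 hrs at 37 C, luciferase luminescence was measured.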
# [12] = qHTS assay to identify small molecule antagonists of the estrogen related receptor signaling pathway with the pleiotropic PPARgamma coactivator (PGC) from Tox21 10K library - cell viability counter screen (AID 1224840; active = well fitted cell-killing curve with a large enough effect in the repeat runs, not every such curve was filed as active; also: nearly all actives have a fitted effect of over 40% in size)
# Method in brief: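 Multiplexed viability counter screen in the PGC/ERR cell line: cells treated with DMSO-dissolved compounds for 17.5 hours at 37 C, then viability measured as CellTiter-Fluor fluorescence.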
# [13] = qHTS assay to identify small molecule antagonists of the estrogen related receptor signaling pathway with the pleiotropic PPARgamma coactivator (PGC) from Tox21 10K library (AID 1224841; call rule not given here; also: series mostly up to about 92 µM; actives are mostly falling curves and most rising ones were filed inactive; nearly all actives have a fitted effect of over 50% in size)
# Method in brief: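 Steps: plate 2,000 PGC/ERR cells per well; incubate 6 h at 37 C with 5% CO2; transfer compounds from DMSO stocks by pin tool; incubate 18 h at 37 C; add One-Glo; measure luminescence 30 min later.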
# [14] = qHTS assay to identify small molecule agonists of the estrogen related receptor signaling pathway with the pleiotropic PPARgamma coactivator (PGC) from Tox21 10K library (AID 1224842); also: nearly all actives have a fitted effect of over 15% in size; also: potency is read from the fitted curve at half-maximal effect
# Method in brief: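 PGC/ERR reporter cell line, 2,000 cells per well, incubated 6 h at 37 C before 23 nL compound in DMSO was added. After 18 h at 37 C, One-Glo luminescence read following 30 min at room temperature.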
# [15] = target: Thyrotropin receptor (Homo sapiens) (UniProt P16473); assay: qHTS assay to identify small molecule agonists of the thyroid stimulating hormone receptor (TSHR) signaling pathway (AID 1224843; calls by dose curve; also: nearly all actives have a fitted effect of over 45% in size)
# Method in brief: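 HEK293/TSHR, 800 cells/well; cpd 30 min RT; add cAMP-d2 + anti-cAMP-cryptate, 1 h RT; fluorescence read on plate reader. 15-pt titration, n=3.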
# [16] = qHTS assay to identify small molecule antagonists of the estrogen related receptor (ERR) signaling pathway - cell viability counter screen (AID 1224818);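 also: series mostly up to about 46 µM; viability measured after 17.5 h of compound exposure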
# Method in brief: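 ERR cells, 2,000/well; 6 h settle at 37 C/5% CO2; compound pin transfer (DMSO); 17.5 h at 37 C; CellTiter-Fluor, 30 min, fluorescence read.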
# [17] = qHTS assay to identify small molecule antagonists of the estrogen related receptor (ERR) signaling pathway (AID 1224819;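 also: luminescence from an ERR-driven luciferase reporter measured with One-Glo reagent; series mostly up to about 46 µM; nearly all actives have a fitted effect of over 50% in size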)
# Method in brief: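 qHTS in ERR cells, 2,000/well, 1536 format. Cpd (DMSO) added after 6 h settle, 18 h 37 C. One-Glo luminescence, 30 min RT.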
# [18] = qHTS assay to identify small molecule agonists of the estrogen related receptor (ERR) signaling pathway (AID 1224820)
# Method in brief: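 Luminescence readout (One-Glo, 30 min RT) from NTP-supplied ERR cell line exposed to compounds for 18 h at 37 C. Cells seeded 2,000 per well and pre-incubated 6 h before pin-tool compound transfer.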
# [19] = test system: estrogen-related receptor alpha (ERRalpha) with PGC-1alpha coactivator, human; assay: qHTS assay to identify small molecule antagonists of the estrogen related receptor signaling pathway with the pleiotropic PPARgamma coactivator (PGC) (AID 1224821; calls by dose curve)
# Method in brief: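 PGC/ERR reporter cells; 6 h pre-incubation 37 C/5% CO2; pin-tool compound in DMSO, 18 h 37 C; One-Glo added, 30 min RT; luminescence read. qHTS antagonist mode.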
# [20] = qHTS assay to identify small molecule agonists of the estrogen related receptor signaling pathway with the pleiotropic PPARgamma coactivator (PGC) (AID 1224823)
# Method in brief: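 Luminescence readout (One-Glo, 30 min RT) from PGC/ERR cell line treated 18 h at 37 C with pin-tool-delivered DMSO compound solutions; cells plated 6 h before dosing. Quantitative HTS format.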
# Thyrotropin receptor (Homo sapiens), sequence (P16473 whole entry, looked up): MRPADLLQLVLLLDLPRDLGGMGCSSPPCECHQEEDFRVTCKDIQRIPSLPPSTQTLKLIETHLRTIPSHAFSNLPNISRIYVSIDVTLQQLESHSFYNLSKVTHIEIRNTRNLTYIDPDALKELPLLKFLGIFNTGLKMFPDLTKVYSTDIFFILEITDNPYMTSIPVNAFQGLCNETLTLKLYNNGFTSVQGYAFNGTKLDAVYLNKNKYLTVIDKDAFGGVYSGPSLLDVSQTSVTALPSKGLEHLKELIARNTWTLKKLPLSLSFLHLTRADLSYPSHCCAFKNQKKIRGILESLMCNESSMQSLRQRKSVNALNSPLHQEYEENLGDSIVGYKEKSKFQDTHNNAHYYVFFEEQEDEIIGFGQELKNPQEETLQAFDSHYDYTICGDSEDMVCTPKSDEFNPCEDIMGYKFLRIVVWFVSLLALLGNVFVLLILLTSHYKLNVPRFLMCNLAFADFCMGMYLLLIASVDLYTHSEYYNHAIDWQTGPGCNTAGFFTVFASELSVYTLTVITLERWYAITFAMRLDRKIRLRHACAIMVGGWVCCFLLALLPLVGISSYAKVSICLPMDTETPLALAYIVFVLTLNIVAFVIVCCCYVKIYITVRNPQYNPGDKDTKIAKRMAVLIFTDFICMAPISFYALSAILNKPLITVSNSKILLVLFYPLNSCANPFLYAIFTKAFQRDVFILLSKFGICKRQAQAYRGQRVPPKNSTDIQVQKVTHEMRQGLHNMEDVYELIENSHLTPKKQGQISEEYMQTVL
# Nuclear receptor subfamily 1 group I member 3 (Homo sapiens), sequence (Q14994 whole entry, looked up): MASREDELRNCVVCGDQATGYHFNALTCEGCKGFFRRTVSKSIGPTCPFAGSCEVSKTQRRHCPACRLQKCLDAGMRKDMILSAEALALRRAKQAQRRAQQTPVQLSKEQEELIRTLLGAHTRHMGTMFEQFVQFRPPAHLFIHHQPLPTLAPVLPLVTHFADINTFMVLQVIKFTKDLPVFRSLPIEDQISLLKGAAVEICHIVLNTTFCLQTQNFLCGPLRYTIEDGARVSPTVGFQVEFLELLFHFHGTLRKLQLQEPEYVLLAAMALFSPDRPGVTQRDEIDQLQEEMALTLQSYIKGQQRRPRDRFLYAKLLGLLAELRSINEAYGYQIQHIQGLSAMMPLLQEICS
# Luciferin 4-monooxygenase (Photinus pyralis), sequence (P08659 whole entry, looked up): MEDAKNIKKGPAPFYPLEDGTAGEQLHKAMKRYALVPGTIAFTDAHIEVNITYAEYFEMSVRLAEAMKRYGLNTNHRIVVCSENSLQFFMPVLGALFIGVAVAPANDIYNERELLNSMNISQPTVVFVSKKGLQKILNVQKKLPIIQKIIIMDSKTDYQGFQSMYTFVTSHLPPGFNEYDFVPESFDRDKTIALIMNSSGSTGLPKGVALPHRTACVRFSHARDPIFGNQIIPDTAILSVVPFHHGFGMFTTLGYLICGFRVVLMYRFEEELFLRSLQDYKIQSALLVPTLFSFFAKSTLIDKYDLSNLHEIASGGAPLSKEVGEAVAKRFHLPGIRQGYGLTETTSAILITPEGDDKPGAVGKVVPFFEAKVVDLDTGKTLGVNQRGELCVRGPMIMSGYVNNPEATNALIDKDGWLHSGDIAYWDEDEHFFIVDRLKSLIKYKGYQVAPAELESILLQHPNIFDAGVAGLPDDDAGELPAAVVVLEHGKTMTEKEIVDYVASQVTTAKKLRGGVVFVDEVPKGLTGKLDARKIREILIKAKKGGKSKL
# Retinoic acid receptor RXR-alpha (Homo sapiens), sequence (P19793 whole entry, looked up): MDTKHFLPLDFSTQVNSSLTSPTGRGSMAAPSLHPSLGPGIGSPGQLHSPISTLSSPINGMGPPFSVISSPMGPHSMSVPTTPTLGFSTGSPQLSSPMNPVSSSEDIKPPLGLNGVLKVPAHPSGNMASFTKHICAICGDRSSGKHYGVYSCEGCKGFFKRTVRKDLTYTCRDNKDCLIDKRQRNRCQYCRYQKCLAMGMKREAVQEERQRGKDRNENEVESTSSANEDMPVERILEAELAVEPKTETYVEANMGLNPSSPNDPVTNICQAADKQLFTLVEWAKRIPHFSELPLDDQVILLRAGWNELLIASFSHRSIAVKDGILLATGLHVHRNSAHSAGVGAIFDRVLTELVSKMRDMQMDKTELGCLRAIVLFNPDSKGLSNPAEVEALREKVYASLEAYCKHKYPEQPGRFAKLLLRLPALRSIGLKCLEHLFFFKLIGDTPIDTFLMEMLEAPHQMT
Structure (SMILES),Potency [1],Potency [2],Potency [3],Potency [4],Potency [5],Potency [6],Potency [7],Potency [8],Potency [9],Potency [10],Potency [11],Potency [12],Potency [13],Potency [14],Potency [15],Potency [16],Potency [17],outcome [18],Potency [19],outcome [20]
C=C(C)C(=O)OCCOC(=O)C(=C)C,inactive,inactive,inactive,inactive,inactive,inactive,inactive,inactive,inactive,inactive,inactive,inactive,inactive,inactive,inactive,–,–,–,–,–
C/C=C/C(=O)O,inactive,inactive,inactive,inactive,inactive,inactive,inactive,inactive,inactive,–,–,inactive,inactive,inactive,inactive,–,–,–,–,–
Cc1ccc2c(n1)Oc1ccc(C(C)C(=O)OCC(=O)N(C)C)cc1C2 (stereo not drawn),inactive,inactive,inactive,inactive,10.6 µM (active) and 8.41 µM (active),inactive,17.4 µM (active) and 15.5 µM (active),inactive,inactive,inactive,11.9 µM (active),inactive,inactive,inactive,inactive,–,–,–,–,–
CCCC(=O)O,inactive,inactive,inactive,inactive,inactive,inactive,inactive,inactive,inactive,inactive,inactive,inactive,inactive,inactive,inactive,–,–,–,–,–
CC(C(=O)O)c1cccc(C(=O)c2ccccc2)c1 (stereo not drawn),inactive,inactive,inactive,inactive,inactive,inactive,–,inactive,inactive,–,–,inactive,inactive,inactive,inactive,inactive,inactive,inactive,inactive,inactive
CC(C)Oc1ccc2c(=O)c(-c3ccccc3)coc2c1,inactive,inactive,inactive,inactive,335 nM (active),inactive,1.38 µM (active) and 1.55 µM (active),inactive,inactive,inactive,1.5 µM (active) and 2.11 µM (active),inactive,inactive,2.66 µM (active) and 2.98 µM (active),inactive,–,–,–,–,–
CCCCC(CC)COC(=O)c1ccc(N(C)C)cc1 (stereo not drawn),inactive,inactive,inactive,inactive,inactive,inactive,inactive,inactive,inactive,inactive,24.5 µM (active) and inactive,inactive,–,–,inactive,–,–,–,–,–
NC=O,inactive,inactive,inactive,inactive,inactive,inactive,inactive,inactive,inactive,–,–,inactive,inactive,inactive,–,–,–,–,–,–
O=[N+]([O-])c1ccc2c(c1)Cc1ccccc1-2,inactive,inactive,inactive,inactive,inactive,inactive,inactive,inactive,inactive,inactive,54.4 µM (active),inactive,inactive,–,inactive,–,–,–,–,–
CC(=O)C1(C)CC2=C(CCCC2(C)C)CC1C (stereo not drawn),inactive,inactive,inactive,inactive,inactive,inactive,inactive,inactive,inactive,inactive,inactive,inactive,inactive,inactive,inactive,–,–,–,–,–
CCC(C)CO (stereo not drawn),inactive,inactive,inactive,inactive,inactive,inactive,inactive,inactive,inactive,inactive,inactive,inactive,inactive,inactive,inactive,–,–,–,–,–
CCC(C)c1ccccc1O (stereo not drawn),inactive,inactive,inactive,inactive,inactive,inactive,inactive,inactive,inactive,inactive,inactive,inactive,inactive,inactive,inactive,–,–,–,–,–
CC(C)OC=O,inactive,inactive,inactive,inactive,inactive,inactive,inactive,inactive,inactive,inactive,inactive,inactive,inactive,inactive,inactive,–,–,–,–,–
Cc1cccc(C(=O)O)c1,27.5 µM (active),inactive,inactive,inactive,inactive,inactive,inactive,inactive,inactive,–,inactive,inactive,inactive,inactive,inactive,–,–,–,–,–
c1ccncc1,inactive,inactive,inactive,inactive,inactive,inactive,inactive,inactive,inactive,inactive,inactive,inactive,–,–,inactive,–,–,–,–,–
C[C@]12CCC(=O)C=C1CC[C@@H]1[C@@H]2C(=O)C[C@@]2(C)[C@H]1CC[C@]2(O)C(=O)CO,inactive,inactive,inactive,inactive,inactive,inactive,inactive,inactive,inactive,inactive,inactive,inactive,–,–,–,inactive,–,–,–,–
c1ccc2cc(Nc3ccc(Nc4ccc5ccccc5c4)cc3)ccc2c1,inactive,inactive,inactive,inactive,inactive,inactive,inactive,inactive,inactive,inactive,inactive,inactive,inactive,inactive,–,–,–,–,–,–

# Reference: PubChem BioAssay (Tox21)
